HT1080NT lethal – qHTS for induction of synthetic lethality in tumor cells producing 2HG: qHTS for the HT-1080-NT fibrosarcoma cell line; HT-1080-NT fibrosarcoma viability, CellTiter-Glo ATP luminescence, 48 h; Potency, µM (series often up to 46.1 µM), actives largely listed as cytotoxic; 360,000 compounds, 1.6% hits;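 also: NT is the 2HG producing partner of a matched IDH1 knockdown line; nearly all actives have a fitted effect of over 55% in size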
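HT-1080-NT; 750 cells/well; 5% FBS RPMI; 48 h compound, 37 degrees C; CellTiter-Glo luminescence; curve fitting and curve-class assignment.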
TDP1 cell CPT – qHTS for Inhibitors of human tyrosyl-DNA phosphodiesterase 1 (TDP1): qHTS in cells in presence of CPT; chicken DT40 Tdp1-/-;hTDP1 cells + 20 nM CPT, ATP luminescence, 48 h; AID 686979, 2013; Potency, µM (top dose mostly 46.2 µM), most hits filed as inhibitors; 420,000 compounds, 12% hits; also: nearly all actives have a fitted effect of over 55% in size
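Chicken DT40 Tdp1-/- cells stably complemented with human TDP1 were seeded at 400 cells/well in medium containing 20 nM camptothecin, exposed to pin-transferred compounds, and grown at 37 °C for at least 48 hr. Viability was read as ATP luminescence.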
IL-1B inflam inh – qHTS for Inhibitors of Inflammasome Signaling: IL-1-beta AlphaLISA Primary Screen; THP-1 LPS/ATP IL-1B secretion, AlphaLISA, 16 h; hits give low values; activity change, % at 57.5 µM; 360,000 compounds, 4.7% hits; in the data active = activity change below about -50%; inconclusive = mostly about -30% to -49%
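THP-1 cells pretreated 1 hr with compounds (up to 57.5 uM final), then stimulated with LPS (250 ng/mL final) plus ATP (1.25 mM final); secreted IL-1B measured by AlphaLISA after 16 hr, decreased signal indicating inhibition.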
HT1080 IDH1KD tx – qHTS for induction of synthetic lethality in tumor cells producing 2HG: qHTS for the HT-1080-IDH1KD cell line; HT-1080 IDH1 knockdown viability, ATP luminescence, 48 h; Potency, µM (titrated, usually from 46.1 µM), actives largely listed as cytotoxic; 360,000 compounds, 2% hits; AID 686971, 2013
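Cytotoxicity counter-line: IDH1KD HT-1080, 48 h, CellTiter-Glo. Curves classed by r2, magnitude and activity.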
TDP1 cell noCPT – qHTS for Inhibitors of human tyrosyl-DNA phosphodiesterase 1 (TDP1): qHTS in cells in absence of CPT. AID 686978, 2013. Potency, µM (series often up to 46.2 µM), hits mostly inhibitors. 420,000 compounds, 15% hits. DT40 Tdp1-/- hTDP1 cells, no CPT, ATP luminescence, 48 h; also: nearly all actives have a fitted effect of over 55% in size
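Stably hTDP1-transfected Tdp1-null chicken DT40 cells were treated with library compounds minus camptothecin and grown for at least 48 hr at 37 °C, after which cellular ATP was quantified by luminescence.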
A number is an active result; - = inactive; ? = inconclusive; . = not tested or not shown; [ ] = another dose, or the depositor's remark. Sampled rows, rich in hits. Any-hit rate of the full collection: about 19%. Unless noted, calls follow the shape of the dose curve; as a rule, active = well fitted curve in the direction sought with a large enough effect; inconclusive = small, poorly fitted or top-dose-only effect, or another doubt; inactive = no such curve, though single readings can be large; an effect the other way counts as inactive or inconclusive.

SMILES	HT1080NT lethal	TDP1 cell CPT	IL-1B inflam inh	HT1080 IDH1KD tx	TDP1 cell noCPT
O=C(NCc1ccc(Cl)cc1)c1cc(=O)[nH]c2ccccc12	-	-	-	-	-
C/C=C/c1ccc(OCCCNC(C)CC)c(OC)c1 (stereo not drawn)	-	-	?	-	-
COc1cc(N/C(N)=N/c2nc(C)cc(C)n2)cc(OC)c1	?	16µM	-	?	21µM
O=C(Nc1ccc(-c2cnco2)cc1)c1ccccc1	-	-	-71	-	-
O=C(NC1CCN(C(=O)Nc2ccc(F)cc2)CC1)c1cccc(F)c1	-	-	-	-	-
CCC1=Nc2cc(C(=O)NCC3CCCO3)ccc2Sc2ccc(Br)cc21 (stereo not drawn)	?	3.66µM	-	9.2µM	3.26µM
COc1ccc(/C=N/NC(=O)c2c(C)nnn2-c2nonc2N)cc1OC	-	-	-	-	-
COc1ccc(-n2ccn(Cc3ccccc3Cl)c(=O)c2=O)cc1OC	.	-	.	.	-
C[C@H](O)[C@@H]1C(=O)N2CCc3ccc(-c4cccc(F)c4)cc3[C@@H]2C[C@@H]1N(C)S(=O)(=O)c1ccccc1	-	?	-51.9	-	?
CCOc1ccc2nc(N3CCCC(C(=O)NCCc4ccc(SC)cc4)C3)sc2c1 (stereo not drawn)	.	-	.	.	?
CC1CCCC(C)N1C(=O)CN1C(=O)NC2(CCCCCC2)C1=O (stereo not drawn)	-	-	-	-	-
O=C(OCCN1CCN(c2ncc(C(F)(F)F)cc2Cl)CC1)c1ccc(Cl)cc1	-	-	-	-	?
N#C/C(=C\c1ccc[nH]1)C(=O)Nc1ccccc1F	-	-	-	-	-
CCOC(=O)N1CCN(S(=O)(=O)N2CCCC(C(=O)NCCCN3CCCCC3)C2)CC1 (stereo not drawn)	-	-	-	-	-
COc1ccc(C(=O)NC(=S)NNC(=O)c2c(-c3ccccc3)noc2C)cc1OC	?	-	-	?	?
COc1ccc(C(CC(=O)N2CCCCC2)c2c(OC)cc(OC)c3c(-c4ccccc4)cc(=O)oc23)cc1 (stereo not drawn)	-	?	-	-	?
Cc1ccc(NC2=C(Cl)C(=O)OC2OC(=O)c2ccco2)cc1C (stereo not drawn)	-	?	-87	-	?
O=C(CSc1cccc[n+]1[O-])c1cc2ccccc2o1	7.31µM	20.6µM	-	16.4µM	?
Cc1cccc(C)c1NC(=O)CNCC(=O)Nc1c(C)cccc1C	-	-	-	-	-
COc1ccc(OC)c(N/C(N)=N/c2nc(C)cc(C)n2)c1	-	?	-77	-	18µM
CC1=NN(C(N)=S)C(=O)C1N=Nc1ccccc1C (stereo not drawn)	-	1.6µM	-	-	1.6µM
N#CC1=C(N)C(C#N)(C#N)C(c2cccnc2)C2CN(C(=O)OCc3ccccc3)CC=C12 (stereo not drawn)	?	16µM	-	?	?
O=[N+]([O-])c1cc([N+](=O)[O-])c2cc3ccccc3nc2c1	16.4µM	0.259µM	-102.0	4.61µM	0.517µM
COc1cccc(NC(=O)N2CCC(n3nnc4ccccc43)CC2)c1	-	-	-	-	-
COc1ccc(S(=O)(=O)N(CCc2ccccc2)CC(=O)O)cc1C	-[9.24 µM]	-	-	-	-
COc1cnc(-c2ccccn2)nc1N(C)c1ccccc1	?	0.52µM	-	?	0.41µM
CSCCC(NS(=O)(=O)c1ccc2c(c1)oc(=O)n2C)C(=O)N1CCN(c2cc(C)ccc2C)CC1 (stereo not drawn)	.	?	.	.	23µM
C=CCOc1nc2c(c(=O)n(Cc3ccc(Cl)c(Cl)c3)c(=O)n2C)n1C	-	16µM	-	-	23µM
O=C(C1CCN(S(=O)(=O)c2ccc(F)cc2)CC1)N1CC=C(c2ccccc2)CC1	-	?	-	-	?
COc1ccc(C=C2CCc3ccccc3C2=O)cc1	?	?	-	?	?

Screening results from PubChem BioAssay.
